Results filed as inconclusive are left out. Where a call stands in place of a potency, no number is given. Unmarked numbers belong to inactive results. Calls of active or inactive are those of the source. Calls come from the whole dose curve; as a rule, active = well fitted curve in the direction sought with a large enough effect; inconclusive = small, poorly fitted or top-dose-only effect, or another doubt; inactive = no such curve, though single readings can be large; an effect the other way counts as inactive or inconclusive.
Assays:
MCC-13 = assay: qHTS assay to identify novel small-molecules to repurpose for Merkel cell carcinoma treatment (AID 1296009); details: MCC and control cell lines, CellTiter-Glo viability, 72 h; series mostly up to 46 µM; note: nearly all actives have a fitted effect of over 60% in size; note: potency is the fitted concentration of half-maximal effect
Outline: (§1)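 CellTiter-Glo luminescence after 72 hr compound exposure at 37 degree celsius gave cell viability. Libraries NPC and MIPE were run as 8- and 11-point dose responses; RLUs normalized to DMSO (negative) and no-cell (cytotoxicity) controls.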

MCC-26 = assay: as above; details: MCC and control cell lines, CellTiter-Glo viability, 72 h; series mostly up to 46 µM
Outline: as §1

MKL-1 = assay: as above; details: MCC and control cell lines, CellTiter-Glo viability, 72 h; series mostly up to 46 µM
Outline: as §1

MKL-2 = assay: as above; details: MCC and control cell lines, CellTiter-Glo viability, 72 h; series mostly up to 46 µM
Outline: as §1

NIH3T3 = assay: as above; details: MCC and control cell lines, CellTiter-Glo viability, 72 h; series mostly up to 44.8 µM
Outline: as §1

UISO = assay: as above; details: MCC and control cell lines, CellTiter-Glo viability, 72 h; series mostly up to 46 µM
Outline: as §1

WaGa = assay: as above; details: MCC and control cell lines, CellTiter-Glo viability, 72 h; series mostly up to 46 µM
Outline: as §1

C33A = assay: Primary qHTS to identify gynecologic anti-cancer compounds using libraries of approved drugs and bioactive compounds (AID 1345084); details: Gynecologic cancer cell panel viability, ATPlite luminescence, 48 h; series mostly up to 57.5 µM; note: nearly all actives have a fitted effect of over 55% in size
Outline: (§2)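 48 h compound exposure at 37 C, 5% CO2; five-point qHTS. ATPlite luminescence readout of cell ATP.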

CAOV3 = assay: as above; details: Gynecologic cancer cell panel viability, ATPlite luminescence, 48 h; series mostly up to 57.5 µM
Outline: as §2

CASKI = assay: as above; details: Gynecologic cancer cell panel viability, ATPlite luminescence, 48 h; series mostly up to 57.5 µM
Outline: as §2

Es-2 = assay: as above; details: Gynecologic cancer cell panel viability, ATPlite luminescence, 48 h; series mostly up to 57.5 µM
Outline: as §2

HeLa = assay: as above; details: Gynecologic cancer cell panel viability, ATPlite luminescence, 48 h; series mostly up to 57.5 µM
Outline: as §2

Hek293T = assay: as above; details: Gynecologic cancer cell panel viability, ATPlite luminescence, 48 h, control line for the selectivity index; series mostly up to 57.5 µM
Outline: as §2

JEG-3 = assay: as above; details: Gynecologic cancer cell panel viability, ATPlite luminescence, 48 h; series mostly up to 57.5 µM
Outline: as §2

OV90 = assay: as above; details: Gynecologic cancer cell panel viability, ATPlite luminescence, 48 h; series mostly up to 57.5 µM
Outline: as §2

PA-1 = assay: as above; details: Gynecologic cancer cell panel viability, ATPlite luminescence, 48 h; series mostly up to 57.5 µM
Outline: as §2

Tov-21-G = assay: as above; details: Gynecologic cancer cell panel viability, ATPlite luminescence, 48 h; series mostly up to 57.5 µM
Outline: as §2

Tov112D = assay: as above; details: Gynecologic cancer cell panel viability, ATPlite luminescence, 48 h; series mostly up to 57.5 µM
Outline: as §2

SKOV3 = assay: as above; details: Gynecologic cancer cell panel viability, ATPlite luminescence, 48 h; series mostly up to 57.5 µM
Outline: as §2

## COc1nc(C)cnc1NS(=O)(=O)c1cccnc1-c1ccc(-c2nnco2)cc1
MCC-13
  Potency: inactive
MCC-26
  Potency: inactive
MKL-1
  Potency: inactive
MKL-2
  Potency: inactive
NIH3T3
  Potency: inactive
UISO
  Potency: inactive
WaGa
  Potency: inactive
C33A
  Potency: inactive
CAOV3
  Potency: inactive
CASKI
  Potency: inactive
Es-2
  Potency: inactive
HeLa
  Potency: inactive
Hek293T
  Potency: inactive
JEG-3
  Potency: inactive
OV90
  Potency: inactive
PA-1
  Potency: inactive
Tov-21-G
  Potency: inactive
Tov112D
  Potency: inactive

## CCCCC[C@H](O)C=C[C@H]1[C@H](O)CC(=O)[C@H]1CCCCCCC(=O)O
MCC-13
  Potency: inactive
MCC-26
  Potency: inactive
MKL-1
  Potency: inactive

## CN1[C@H]2CC[C@H]1CC(OC(=O)c1c[nH]c3ccccc13)C2 (stereo not given in full)
MCC-13
  Potency: inactive
MCC-26
  Potency: inactive
MKL-1
  Potency: inactive
MKL-2
  Potency: inactive
NIH3T3
  Potency: inactive
UISO
  Potency: inactive
WaGa
  Potency: inactive

## CC(=O)N1CCN(c2ccc(OCc3nn(C)c(C)c3-c3cccc4c(CCCOc5cc(C)c(Cl)c(C)c5)c(C(=O)O)n(Cc5cccnc5)c34)cc2)CC1
MCC-13
  Potency: inactive
MCC-26
  Potency: inactive
MKL-1
  Potency: inactive
MKL-2
  Potency: 14.8 µM (active)
NIH3T3
  Potency: inactive
UISO
  Potency: inactive
WaGa
  Potency: 11.8 µM (active)

## COc1ccc2c(c1)c(C1=C(c3c[nH]c4ccccc34)C(=O)NC1=O)cn2CCCN(C)C
MCC-13
  Potency: inactive
MCC-26
  Potency: inactive

## Oc1ccc(C=Cc2cc(O)cc(O)c2)cc1
MCC-13
  Potency: inactive
MCC-26
  Potency: inactive
MKL-1
  Potency: inactive

## COc1ccc2cc1Oc1ccc(cc1)C[C@H]1c3cc(c(OC)cc3CCN1C)Oc1c(OC)c(OC)cc3c1[C@H](C2)N(C)CC3
MCC-13
  Potency: inactive
MCC-26
  Potency: inactive

## C[C@@]1(c2cc(-c3cncnc3)c(F)cc2F)CCSC(N)=N1
MCC-13
  Potency: inactive
MCC-26
  Potency: inactive
MKL-1
  Potency: inactive
MKL-2
  Potency: inactive
NIH3T3
  Potency: inactive
UISO
  Potency: inactive
WaGa
  Potency: inactive
C33A
  Potency: inactive
CASKI
  Potency: inactive
Es-2
  Potency: inactive
HeLa
  Potency: inactive
Hek293T
  Potency: inactive
JEG-3
  Potency: inactive
OV90
  Potency: inactive
PA-1
  Potency: inactive
SKOV3
  Potency: inactive
Tov-21-G
  Potency: inactive
Tov112D
  Potency: inactive

## Cc1ccc2c(=O)c3cccc(CC(=O)O)c3oc2c1C
MCC-13
  Potency: inactive
MCC-26
  Potency: inactive
MKL-1
  Potency: inactive
MKL-2
  Potency: inactive
NIH3T3
  Potency: inactive
UISO
  Potency: inactive
WaGa
  Potency: inactive

## Cc1cc2c(cc1C1(c3ccc(C(=O)O)cn3)CC1)C(C)(C)CCC2(C)C
MCC-13
  Potency: inactive
MCC-26
  Potency: inactive
MKL-1
  Potency: inactive
MKL-2
  Potency: inactive
NIH3T3
  Potency: inactive
UISO
  Potency: inactive
WaGa
  Potency: inactive
C33A
  Potency: inactive
CAOV3
  Potency: inactive
JEG-3
  Potency: inactive
OV90
  Potency: inactive

## O=C(Nc1ncc(SCCN2CCCC2)s1)[C@]1(c2ccc(S(=O)(=O)C3CC3)cc2)C[C@@H]1C1CCCCC1
MCC-13
  Potency: inactive
MCC-26
  Potency: inactive

## COc1cc(Nc2nc3ccccc3nc2NS(=O)(=O)c2ccc(NC(=O)c3ccc(C)c(OC)c3)cc2)cc(OC)c1
MCC-13
  Potency: inactive
MCC-26
  Potency: inactive
MKL-1
  Potency: inactive
MKL-2
  Potency: inactive
NIH3T3
  Potency: inactive
UISO
  Potency: inactive
WaGa
  Potency: inactive
C33A
  Potency: inactive
CAOV3
  Potency: inactive
CASKI
  Potency: inactive
Es-2
  Potency: inactive
HeLa
  Potency: inactive
Hek293T
  Potency: inactive
JEG-3
  Potency: inactive
OV90
  Potency: inactive
PA-1
  Potency: inactive
SKOV3
  Potency: inactive
Tov-21-G
  Potency: inactive
Tov112D
  Potency: inactive

## NC(=O)c1ccc(N(C(N)=O)c2c(F)cccc2F)nc1-c1ccc(F)cc1F
MCC-13
  Potency: inactive
MCC-26
  Potency: inactive
MKL-1
  Potency: inactive
MKL-2
  Potency: inactive
NIH3T3
  Potency: inactive
UISO
  Potency: inactive
WaGa
  Potency: inactive
C33A
  Potency: inactive
CASKI
  Potency: inactive
Es-2
  Potency: inactive
HeLa
  Potency: inactive
Hek293T
  Potency: inactive
JEG-3
  Potency: inactive
OV90
  Potency: inactive
PA-1
  Potency: inactive
SKOV3
  Potency: inactive
Tov-21-G
  Potency: inactive
Tov112D
  Potency: inactive

## CCOC(=O)N1c2ccc(C(F)(F)F)cc2[C@@H](N(Cc2cc(C(F)(F)F)cc(C(F)(F)F)c2)C(=O)OC)C[C@H]1CC
MCC-13
  Potency: inactive
MCC-26
  Potency: inactive
MKL-1
  Potency: inactive
MKL-2
  Potency: inactive
NIH3T3
  Potency: inactive
UISO
  Potency: inactive
WaGa
  Potency: inactive

## CCCCC(C)(C)[C@H](O)C=C[C@H]1[C@H](O)CC(=O)[C@H]1CC=CCCCC(=O)O
MCC-13
  Potency: inactive
MCC-26
  Potency: inactive

## O=C(c1ccc(C(=O)N2CCC(N3CCCC3)CC2)c(Nc2ccccc2)c1)N1CCC(N2CCCC2)CC1
MCC-13
  Potency: inactive
MCC-26
  Potency: inactive
MKL-1
  Potency: inactive
MKL-2
  Potency: inactive
NIH3T3
  Potency: inactive
UISO
  Potency: inactive
WaGa
  Potency: inactive
C33A
  Potency: inactive
CASKI
  Potency: inactive
Es-2
  Potency: inactive
HeLa
  Potency: inactive
Hek293T
  Potency: inactive
JEG-3
  Potency: inactive
OV90
  Potency: inactive
PA-1
  Potency: inactive
SKOV3
  Potency: inactive
Tov-21-G
  Potency: inactive
Tov112D
  Potency: inactive

## CC(C)=CCCC(C)=CCCC(C)=CCCC(C)=CCCC(C)=CCCC(C)=CCCC(C)=CCCC(C)=CCCC(C)=CCO
MCC-13
  Potency: inactive
MCC-26
  Potency: inactive
MKL-1
  Potency: inactive
MKL-2
  Potency: inactive
UISO
  Potency: inactive
WaGa
  Potency: inactive

## CC=C1C2C=C(C)CC1(N)c1ccc(=O)[nH]c1C2 (stereo not given)
MCC-13
  Potency: inactive
MCC-26
  Potency: inactive
MKL-1
  Potency: inactive
MKL-2
  Potency: inactive
UISO
  Potency: inactive
WaGa
  Potency: inactive

## CC1(C)[C@H]2CC[C@]3(C)[C@@H](C(=O)C=C4[C@@H]5C[C@@](C)(C(=O)O)CC[C@]5(C)CC[C@]43C)[C@@]2(C)CC[C@@H]1O
MCC-13
  Potency: inactive
MCC-26
  Potency: inactive
MKL-1
  Potency: inactive
MKL-2
  Potency: inactive
UISO
  Potency: inactive
WaGa
  Potency: inactive

## CC=C(C(=CC)c1ccc(O)cc1)c1ccc(O)cc1
MCC-13
  Potency: inactive
MCC-26
  Potency: inactive
MKL-1
  Potency: inactive
MKL-2
  Potency: inactive
UISO
  Potency: inactive
WaGa
  Potency: inactive

## O=C(O)C1=CO[C@@H](O[C@@H]2O[C@H](CO)[C@H](O)[C@H](O)[C@H]2O)[C@@H]2C(CO)=CC[C@H]12
MCC-13
  Potency: inactive
MCC-26
  Potency: inactive
MKL-1
  Potency: inactive
MKL-2
  Potency: inactive
UISO
  Potency: inactive
WaGa
  Potency: inactive

## C#C[C@]1(O)CC[C@H]2[C@H]3CCc4cc(OC)ccc4[C@H]3CC[C@@]21C
MCC-13
  Potency: inactive
MCC-26
  Potency: inactive
MKL-1
  Potency: inactive
MKL-2
  Potency: inactive
UISO
  Potency: inactive
WaGa
  Potency: inactive
